# From PubChem BioAssay AID1851 (National Center for Advancing Translational Sciences (NCATS), 2009)
# Hit rate of the full screen: of about 16,000 compounds, about 4,000 (25%) were called active. Inconclusive results (about 26%) are left out. Only a sample is shown. Values without a mark were called inactive. Calls come from the whole dose curve; as a rule, active = well fitted curve in the direction sought with a large enough effect; inconclusive = small, poorly fitted or top-dose-only effect, or effect the other way; inactive = no such curve, though single readings can be large or run the other way.
# Molecular target: Cytochrome P450 2C9 (Homo sapiens) (UniProt P11712)
# Experiment: Cytochrome panel assay with activity outcomes
# Conditions: recombinant CYP, pro-luciferin dealkylation, luminescence, p450-cyp2c9; series mostly up to 57.1 µM; activity, negative = inhibition: at the top concentration
# % is set by controls: 0 for no effect and ±100 for the full control effect.
# Chain of Cytochrome P450 2C9 (Homo sapiens) (P11712 whole entry, looked up): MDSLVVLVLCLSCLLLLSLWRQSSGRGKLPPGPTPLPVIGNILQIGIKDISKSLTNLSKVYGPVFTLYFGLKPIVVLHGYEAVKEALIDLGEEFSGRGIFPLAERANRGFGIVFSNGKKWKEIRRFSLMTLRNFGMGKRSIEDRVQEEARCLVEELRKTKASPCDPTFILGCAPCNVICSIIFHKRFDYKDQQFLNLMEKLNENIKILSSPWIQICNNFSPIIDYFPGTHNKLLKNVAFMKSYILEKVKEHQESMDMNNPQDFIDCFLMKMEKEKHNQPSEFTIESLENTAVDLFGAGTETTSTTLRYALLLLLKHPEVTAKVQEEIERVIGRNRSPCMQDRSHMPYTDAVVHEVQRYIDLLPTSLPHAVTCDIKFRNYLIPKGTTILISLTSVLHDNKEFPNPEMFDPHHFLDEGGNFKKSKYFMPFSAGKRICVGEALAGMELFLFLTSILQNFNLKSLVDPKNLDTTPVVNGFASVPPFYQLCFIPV
SMILES,"activity, negative = inhibition",AC50
CC(C)[C@H](NC(=O)OC(C)(C)C)[C@@H](O)CC(=O)OC(C)(C)C,20.6% [at 11.4 µM],
C#CCN(C)Cc1ccccc1,,inactive
CCN(CC(=O)O)CC(=O)O,8.87% [at 11.4 µM],
COc1ccc(/C=C2\CCCC3C2=NN(C(=O)c2ccco2)C3c2ccc(OC)c(OC)c2)cc1OC (configuration not stated),,11.2 µM (active)
O=S(=O)(O)c1cc(N=Nc2cccc3ccccc23)c(O)c2ncccc12,-11.1% [at 11.4 µM],
Clc1ccc(Sc2ccc(/C=N/n3cnnc3)o2)cc1,,7.94 µM (active)
C[C@H]1COC(=O)[C@H]2CCCN2C(=O)[C@@H](C)COC(=O)[C@H](Cc2ccccc2)NC1=O,13.4% [at 11.4 µM],
COc1ccc(CONS(=O)(=O)c2ccc(NC(C)=O)cc2)cc1Cl,,12.6 µM (active)
C/C(=N/NC(=O)c1ccc(C)s1)c1cccc(NC(=O)COc2ccc(Cl)cc2C)c1,,1.26 µM (active)
Cc1noc(C)c1C(=O)N1CCC[C@@]2(CCN(Cc3nccs3)C2)C1,,inactive
Cc1ccc(C(=O)c2cn[nH]c2-c2cc(Cl)ccc2O)cc1,,2.24 µM (active)
O=c1cc(N2CCC(Cc3ccccc3)CC2)[nH]c(=O)n1C1CCCCC1,,12.6 µM (active)
O=C(c1cc(C(F)(F)F)cc(C(F)(F)F)c1)N1CCC2(CCCN(Cc3nccs3)C2)CC1,29.9%,
CN(N=O)c1ccc(/C=C\c2ccnc3ccccc23)cc1,-6.97% [at 11.4 µM],
CCc1c(C)c(C#N)c2nc3ccccc3n2c1N1CCN(c2cc(C)ccn2)CC1,,1.26 µM (active)
COCC(=O)N1CCN(c2ccc([N+](=O)[O-])cc2)CC1,11.2%,
O=C(NC12CC3CC(CC(C3)C1)C2)c1ccc(COc2ccc(Cl)cc2[N+](=O)[O-])o1,,7.94 µM (active)
Cc1cccc(-c2noc(-c3cc4ccccc4oc3=O)n2)c1,-11.5%,
CSc1nc(O)c(Cc2ccccc2)c(=O)[nH]1,-25.9%,
N#C/C(=C\c1ccc(O)c(O)c1)C(=O)NCCc1ccccc1,-33.5%,
O=S(=O)(O)c1ccc2cc(N=Nc3cc(S(=O)(=O)O)c4cccnc4c3O)ccc2c1,-4.09% [at 11.4 µM],
Cc1n[nH]c(=S)n1/N=C/c1ccccc1OCc1ccc(Cl)cc1,-9.86%,
COc1cccc(NC(=O)C2c3cc(OC)c(OC)cc3C(=O)N(C)C2c2cccnc2)c1 (configuration not stated),-19.8%,
COCCn1c(=O)cnc2cnc(Oc3ccccc3)nc21,-24.6%,

SMILES,"activity, negative = inhibition",AC50
COc1ccccc1-c1ccc2ncnc(N3CCN(C)CC3)c2c1,1.65% [at 2.29 µM],
Cc1ccccc1-c1cc(N(C)Cc2ccco2)ncn1,-5.66% [at 2.29 µM],
NC(N)=NC(N)=Nc1cccc(Cl)c1,4.42%,
COCC(=O)N1CCC2(CCCN(c3ccncc3)C2)CC1,-17.3%,
O=c1nc(N2CCCCCC2)nc(N2CCCCCC2)[nH]1,-2.89%,
COc1ccc(CNC(=O)/C=C/c2ccc(OCCCF)cc2)cc1,-25.4%,
NNC(=O)c1ccncc1,-14.5% [at 25.6 µM],
COCCNC(=O)COc1ccc(OCCNC[C@@H](O)COc2ccccc2)cc1,18.8%,
OCCN=c1cc(-c2ccccc2)oc2ccc(Cl)cc12,,2 µM (active)
COc1ccc(NC(=O)NCc2cccn2C)c(OC)c1,2.26%,
CN1CCN(c2ncnc3ccc(-c4cccc(NS(C)(=O)=O)c4)cc23)CC1,22.3% [at 2.29 µM],
Nn1nnc2ccccc21,-7.08%,
Cc1ccc(-n2c(O)c(/C=N/n3cnnc3)c3ccccc3c2=O)cc1,,0.794 µM (active)
C=CC[C@@H]1C=C[C@H](O/N=C2\c3cc(OC)ccc3O[C@H](c3cccc(OC)c3)[C@H]2O)[C@H](CO)O1,,0.398 µM (active)
COc1ccc(Oc2nc3ccccc3nc2C(F)(F)F)cc1,,7.94 µM (active)
Cc1cc(C)c(C(N)=O)c(NC(=O)Nc2ccccc2)n1,-13.2%,
COc1cccc(-c2ccc3ncnc(NC4CCNCC4)c3c2)c1,19.4% [at 2.29 µM],
CN[C@@H]1[C@H](O[C@@H]2O[C@H](CO)[C@@H](N)[C@H](O)[C@@H]2O)O[C@H]2C[C@@H](N)[C@@H](O[C@H]3[C@@H](O)[C@H](O)[C@H](N)C[C@@H]3N)O[C@H]2[C@H]1O,-2.58% [at 25.6 µM],
CCC(=O)OCc1c(C(F)(F)F)nn(C)c1Sc1ccc(F)cc1,,10 µM (active)
OC[C@H]1O[C@H](n2cnc3c(NC4CCCC4)nc(Cl)nc32)[C@@H](O)[C@@H]1O,-9.28%,
O=c1cnc2cnc(Oc3ccccc3)nc2n1C1CC1,-22.3%,
O=C(O)C[C@@H]1CCCc2ccccc2[C@H]1O,11.1%,
COc1cc(CC(=O)O)ccc1O,26.1%,
